Measured values as given in paper PMC12529666, “Dysregulation of AGO2-miRNA dynamics underlies the AGO2-associated Lessel–Kreienkamp syndrome”.

B1: ACACTTCA (ssRNA)
RNA 1: GAGUUCUACAGUCCGACGAUCCCAACACACUUCACACCUGGAAUUCUCGGGUGCCAA
RNA 2: UGGAGUGUGACAAUGGUGUUUG
DNA 1: GATCGTCGGACTGTAGAACTC
DNA 2: TTGGCACCCGAGAATTCCA
modifications: constant regions annealed to DNA blockers; guide miR-122 5' phosphate
B2: ATACCTCA (ssRNA)
RNA 1: GAGUUCUACAGUCCGACGAUCCCAACAUACCUCACACCUGGAAUUCUCGGGUGCCAA
RNA 2: UGGAGUGUGACAAUGGUGUUUG
DNA 1: GATCGTCGGACTGTAGAACTC
DNA 2: TTGGCACCCGAGAATTCCA
modifications: constant regions annealed to DNA blockers; guide miR-122 5' phosphate
B3: GTGCTCCA (ssRNA)
RNA 1: GAGUUCUACAGUCCGACGAUCCCAACGUGCUCCACACCUGGAAUUCUCGGGUGCCAA
RNA 2: UGGAGUGUGACAAUGGUGUUUG
DNA 1: GATCGTCGGACTGTAGAACTC
DNA 2: TTGGCACCCGAGAATTCCA
modifications: constant regions annealed to DNA blockers; guide miR-122 5' phosphate
B4: ATGTCCCA (ssRNA)
RNA 1: GAGUUCUACAGUCCGACGAUCCCAACAUGUCCCACACCUGGAAUUCUCGGGUGCCAA
RNA 2: UGGAGUGUGACAAUGGUGUUUG
DNA 1: GATCGTCGGACTGTAGAACTC
DNA 2: TTGGCACCCGAGAATTCCA
modifications: constant regions annealed to DNA blockers; guide miR-122 5' phosphate
B5: GCACCCCA (ssRNA)
RNA 1: GAGUUCUACAGUCCGACGAUCCCAACGCACCCCACACCUGGAAUUCUCGGGUGCCAA
RNA 2: UGGAGUGUGACAAUGGUGUUUG
DNA 1: GATCGTCGGACTGTAGAACTC
DNA 2: TTGGCACCCGAGAATTCCA
modifications: constant regions annealed to DNA blockers; guide miR-122 5' phosphate
B6: ATACTTCA (ssRNA)
RNA 1: GAGUUCUACAGUCCGACGAUCCCAACAUACUUCACACCUGGAAUUCUCGGGUGCCAA
RNA 2: UGGAGUGUGACAAUGGUGUUUG
DNA 1: GATCGTCGGACTGTAGAACTC
DNA 2: TTGGCACCCGAGAATTCCA
modifications: constant regions annealed to DNA blockers; guide miR-122 5' phosphate
B7: ACACCCTA (ssRNA)
RNA 1: GAGUUCUACAGUCCGACGAUCCCAACACACCCUACACCUGGAAUUCUCGGGUGCCAA
RNA 2: UGGAGUGUGACAAUGGUGUUUG
DNA 1: GATCGTCGGACTGTAGAACTC
DNA 2: TTGGCACCCGAGAATTCCA
modifications: constant regions annealed to DNA blockers; guide miR-122 5' phosphate
B8: GCACTCCG (ssRNA)
RNA 1: GAGUUCUACAGUCCGACGAUCCCAACGCACUCCGCACCUGGAAUUCUCGGGUGCCAA
RNA 2: UGGAGUGUGACAAUGGUGUUUG
DNA 1: GATCGTCGGACTGTAGAACTC
DNA 2: TTGGCACCCGAGAATTCCA
modifications: constant regions annealed to DNA blockers; guide miR-122 5' phosphate
B9: ATATCTCA (ssRNA)
RNA 1: GAGUUCUACAGUCCGACGAUCCCAACAUAUCUCACACCUGGAAUUCUCGGGUGCCAA
RNA 2: UGGAGUGUGACAAUGGUGUUUG
DNA 1: GATCGTCGGACTGTAGAACTC
DNA 2: TTGGCACCCGAGAATTCCA
modifications: constant regions annealed to DNA blockers; guide miR-122 5' phosphate
B10: ACATTTCA (ssRNA)
RNA 1: GAGUUCUACAGUCCGACGAUCCCAACACAUUUCACACCUGGAAUUCUCGGGUGCCAA
RNA 2: UGGAGUGUGACAAUGGUGUUUG
DNA 1: GATCGTCGGACTGTAGAACTC
DNA 2: TTGGCACCCGAGAATTCCA
modifications: constant regions annealed to DNA blockers; guide miR-122 5' phosphate
B11: GCATTTCA (ssRNA)
RNA 1: GAGUUCUACAGUCCGACGAUCCCAACGCAUUUCACACCUGGAAUUCUCGGGUGCCAA
RNA 2: UGGAGUGUGACAAUGGUGUUUG
DNA 1: GATCGTCGGACTGTAGAACTC
DNA 2: TTGGCACCCGAGAATTCCA
modifications: constant regions annealed to DNA blockers; guide miR-122 5' phosphate
B12: GCATTCCA (ssRNA)
RNA 1: GAGUUCUACAGUCCGACGAUCCCAACGCAUUCCACACCUGGAAUUCUCGGGUGCCAA
RNA 2: UGGAGUGUGACAAUGGUGUUUG
DNA 1: GATCGTCGGACTGTAGAACTC
DNA 2: TTGGCACCCGAGAATTCCA
modifications: constant regions annealed to DNA blockers; guide miR-122 5' phosphate
B13: ACGTCTCA (ssRNA)
RNA 1: GAGUUCUACAGUCCGACGAUCCCAACACGUCUCACACCUGGAAUUCUCGGGUGCCAA
RNA 2: UGGAGUGUGACAAUGGUGUUUG
DNA 1: GATCGTCGGACTGTAGAACTC
DNA 2: TTGGCACCCGAGAATTCCA
modifications: constant regions annealed to DNA blockers; guide miR-122 5' phosphate
B14: ATGCTCCG (ssRNA)
RNA 1: GAGUUCUACAGUCCGACGAUCCCAACAUGCUCCGCACCUGGAAUUCUCGGGUGCCAA
RNA 2: UGGAGUGUGACAAUGGUGUUUG
DNA 1: GATCGTCGGACTGTAGAACTC
DNA 2: TTGGCACCCGAGAATTCCA
modifications: constant regions annealed to DNA blockers; guide miR-122 5' phosphate
B15: GCACTCTA (ssRNA)
RNA 1: GAGUUCUACAGUCCGACGAUCCCAACGCACUCUACACCUGGAAUUCUCGGGUGCCAA
RNA 2: UGGAGUGUGACAAUGGUGUUUG
DNA 1: GATCGTCGGACTGTAGAACTC
DNA 2: TTGGCACCCGAGAATTCCA
modifications: constant regions annealed to DNA blockers; guide miR-122 5' phosphate
B16: ACATCCCA (ssRNA)
RNA 1: GAGUUCUACAGUCCGACGAUCCCAACACAUCCCACACCUGGAAUUCUCGGGUGCCAA
RNA 2: UGGAGUGUGACAAUGGUGUUUG
DNA 1: GATCGTCGGACTGTAGAACTC
DNA 2: TTGGCACCCGAGAATTCCA
modifications: constant regions annealed to DNA blockers; guide miR-122 5' phosphate
B17: ACGCCTCA (ssRNA)
RNA 1: GAGUUCUACAGUCCGACGAUCCCAACACGCCUCACACCUGGAAUUCUCGGGUGCCAA
RNA 2: UGGAGUGUGACAAUGGUGUUUG
DNA 1: GATCGTCGGACTGTAGAACTC
DNA 2: TTGGCACCCGAGAATTCCA
modifications: constant regions annealed to DNA blockers; guide miR-122 5' phosphate
B18: GTATTCCA (ssRNA)
RNA 1: GAGUUCUACAGUCCGACGAUCCCAACGUAUUCCACACCUGGAAUUCUCGGGUGCCAA
RNA 2: UGGAGUGUGACAAUGGUGUUUG
DNA 1: GATCGTCGGACTGTAGAACTC
DNA 2: TTGGCACCCGAGAATTCCA
modifications: constant regions annealed to DNA blockers; guide miR-122 5' phosphate
B19: GCACCTCA (ssRNA)
RNA 1: GAGUUCUACAGUCCGACGAUCCCAACGCACCUCACACCUGGAAUUCUCGGGUGCCAA
RNA 2: UGGAGUGUGACAAUGGUGUUUG
DNA 1: GATCGTCGGACTGTAGAACTC
DNA 2: TTGGCACCCGAGAATTCCA
modifications: constant regions annealed to DNA blockers; guide miR-122 5' phosphate

target: AGO2 WT (phosphosite mutant background) (Homo sapiens, UniProt Q9UKV8 1-859, S387D;S824A;S828D;S831D;S834A); assay: RNA Bind-n-Seq (nitrocellulose filter binding and sequencing); miR-122 guide loaded in AGO2; 60 min incubation; 30 mM Tris pH 8.0, 100 mM potassium acetate, 2 mM magnesium acetate, 0.5 mM TCEP, 0.005% NP-40, 0.01 mg/ml yeast tRNA; 3 nM AGO2-miR-122, 100 nM RNA library; 60; high values mean tight binding; conditions: protein: recombinant; tags: His6 (N-terminal, pFastBac HTA)
Sequence (Q9UKV8 whole entry S387D/S824A/S828D/S831D/S834A): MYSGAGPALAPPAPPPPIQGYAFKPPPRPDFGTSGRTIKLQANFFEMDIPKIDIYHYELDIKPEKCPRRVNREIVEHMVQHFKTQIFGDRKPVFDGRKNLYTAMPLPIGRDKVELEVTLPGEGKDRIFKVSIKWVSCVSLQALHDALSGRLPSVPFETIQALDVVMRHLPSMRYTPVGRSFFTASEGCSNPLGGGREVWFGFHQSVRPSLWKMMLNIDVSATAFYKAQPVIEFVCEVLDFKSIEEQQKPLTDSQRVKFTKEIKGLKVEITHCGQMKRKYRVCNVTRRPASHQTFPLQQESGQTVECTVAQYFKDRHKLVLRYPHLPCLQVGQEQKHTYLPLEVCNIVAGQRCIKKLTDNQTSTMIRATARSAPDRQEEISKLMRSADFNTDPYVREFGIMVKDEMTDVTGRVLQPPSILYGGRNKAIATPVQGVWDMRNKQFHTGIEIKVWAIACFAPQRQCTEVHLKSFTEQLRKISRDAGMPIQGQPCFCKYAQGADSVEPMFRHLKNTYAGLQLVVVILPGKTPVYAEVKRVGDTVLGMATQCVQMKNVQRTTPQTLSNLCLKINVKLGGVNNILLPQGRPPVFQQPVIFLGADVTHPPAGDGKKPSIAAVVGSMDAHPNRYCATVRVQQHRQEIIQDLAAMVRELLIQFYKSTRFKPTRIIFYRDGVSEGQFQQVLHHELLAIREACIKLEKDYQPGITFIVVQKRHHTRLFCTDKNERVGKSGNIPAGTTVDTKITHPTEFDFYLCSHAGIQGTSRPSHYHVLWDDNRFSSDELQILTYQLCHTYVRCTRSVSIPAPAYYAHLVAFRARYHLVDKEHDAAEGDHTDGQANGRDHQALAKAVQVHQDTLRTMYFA
Outline: (§1)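 Fold enrichment is each target's read fraction divided by its read fraction in the input library. Sf9 insect cells expressed His-tagged AGO2 from baculovirus; the protein was loaded with a synthetic guide RNA and purified by Ni-NTA and a biotinylated capture oligo. The bound RNA was extracted, reverse-transcribed, barcode-amplified and sequenced on Illumina.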

Binder | binding signal
B1 | 0.24 fold enrichment over input
B2 | 0.138 fold enrichment over input
B3 | 0.17 fold enrichment over input
B4 | 0.155 fold enrichment over input
B5 | 0.164 fold enrichment over input
B6 | 0.136 fold enrichment over input
B7 | 0.142 fold enrichment over input
B8 | 85.3 fold enrichment over input
B9 | 0.165 fold enrichment over input
B10 | 0.235 fold enrichment over input
B11 | 0.165 fold enrichment over input
B12 | 0.182 fold enrichment over input
B13 | 0.177 fold enrichment over input
B14 | 0.186 fold enrichment over input
B15 | 0.168 fold enrichment over input
B16 | 0.154 fold enrichment over input
B17 | 0.15 fold enrichment over input
B18 | 0.18 fold enrichment over input
B19 | 0.17 fold enrichment over input

target: AGO2 L192P (Homo sapiens, UniProt Q9UKV8 1-859, L192P;S387D;S824A;S828D;S831D;S834A); assay: as above; conditions: protein: recombinant; tags: His6 (N-terminal, pFastBac HTA)
Sequence (Q9UKV8 whole entry L192P/S387D/S824A/S828D/S831D/S834A): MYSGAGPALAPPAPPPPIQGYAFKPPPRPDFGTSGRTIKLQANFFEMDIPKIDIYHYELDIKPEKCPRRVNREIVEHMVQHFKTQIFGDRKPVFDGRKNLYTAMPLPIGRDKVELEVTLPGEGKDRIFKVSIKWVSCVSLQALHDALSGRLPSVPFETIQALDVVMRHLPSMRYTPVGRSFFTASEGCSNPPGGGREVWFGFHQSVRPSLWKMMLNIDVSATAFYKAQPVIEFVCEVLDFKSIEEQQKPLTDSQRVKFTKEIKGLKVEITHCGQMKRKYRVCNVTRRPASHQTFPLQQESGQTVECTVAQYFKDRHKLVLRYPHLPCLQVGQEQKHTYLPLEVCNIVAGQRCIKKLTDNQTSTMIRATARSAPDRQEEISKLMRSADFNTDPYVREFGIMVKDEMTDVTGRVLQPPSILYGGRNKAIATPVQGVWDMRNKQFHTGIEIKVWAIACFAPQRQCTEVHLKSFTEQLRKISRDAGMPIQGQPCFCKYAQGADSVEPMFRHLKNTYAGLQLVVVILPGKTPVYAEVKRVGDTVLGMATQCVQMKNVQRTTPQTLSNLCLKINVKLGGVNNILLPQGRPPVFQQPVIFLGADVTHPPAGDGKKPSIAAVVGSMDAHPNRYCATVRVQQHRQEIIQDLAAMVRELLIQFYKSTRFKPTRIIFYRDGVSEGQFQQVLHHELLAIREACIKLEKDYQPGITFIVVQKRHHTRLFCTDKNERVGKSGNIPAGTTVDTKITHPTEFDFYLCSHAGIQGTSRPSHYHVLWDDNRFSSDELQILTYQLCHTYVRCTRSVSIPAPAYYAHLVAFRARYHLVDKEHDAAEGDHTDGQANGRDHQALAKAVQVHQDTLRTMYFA
Outline: as §1

Binder | binding signal
B1 | 0.941 fold enrichment over input
B2 | 0.642 fold enrichment over input
B3 | 0.594 fold enrichment over input
B4 | 0.54 fold enrichment over input
B5 | 0.6 fold enrichment over input
B6 | 0.646 fold enrichment over input
B7 | 0.6 fold enrichment over input
B8 | 60.8 fold enrichment over input
B9 | 0.635 fold enrichment over input
B10 | 1.13 fold enrichment over input
B11 | 0.769 fold enrichment over input
B12 | 0.661 fold enrichment over input
B13 | 0.659 fold enrichment over input
B14 | 1.56 fold enrichment over input
B15 | 0.562 fold enrichment over input
B16 | 0.641 fold enrichment over input
B17 | 0.597 fold enrichment over input
B18 | 0.545 fold enrichment over input
B19 | 0.761 fold enrichment over input

target: AGO2 A367P (Homo sapiens, UniProt Q9UKV8 1-859, A367P;S387D;S824A;S828D;S831D;S834A); assay: as above; conditions: protein: recombinant; tags: His6 (N-terminal, pFastBac HTA)
Sequence (Q9UKV8 whole entry A367P/S387D/S824A/S828D/S831D/S834A): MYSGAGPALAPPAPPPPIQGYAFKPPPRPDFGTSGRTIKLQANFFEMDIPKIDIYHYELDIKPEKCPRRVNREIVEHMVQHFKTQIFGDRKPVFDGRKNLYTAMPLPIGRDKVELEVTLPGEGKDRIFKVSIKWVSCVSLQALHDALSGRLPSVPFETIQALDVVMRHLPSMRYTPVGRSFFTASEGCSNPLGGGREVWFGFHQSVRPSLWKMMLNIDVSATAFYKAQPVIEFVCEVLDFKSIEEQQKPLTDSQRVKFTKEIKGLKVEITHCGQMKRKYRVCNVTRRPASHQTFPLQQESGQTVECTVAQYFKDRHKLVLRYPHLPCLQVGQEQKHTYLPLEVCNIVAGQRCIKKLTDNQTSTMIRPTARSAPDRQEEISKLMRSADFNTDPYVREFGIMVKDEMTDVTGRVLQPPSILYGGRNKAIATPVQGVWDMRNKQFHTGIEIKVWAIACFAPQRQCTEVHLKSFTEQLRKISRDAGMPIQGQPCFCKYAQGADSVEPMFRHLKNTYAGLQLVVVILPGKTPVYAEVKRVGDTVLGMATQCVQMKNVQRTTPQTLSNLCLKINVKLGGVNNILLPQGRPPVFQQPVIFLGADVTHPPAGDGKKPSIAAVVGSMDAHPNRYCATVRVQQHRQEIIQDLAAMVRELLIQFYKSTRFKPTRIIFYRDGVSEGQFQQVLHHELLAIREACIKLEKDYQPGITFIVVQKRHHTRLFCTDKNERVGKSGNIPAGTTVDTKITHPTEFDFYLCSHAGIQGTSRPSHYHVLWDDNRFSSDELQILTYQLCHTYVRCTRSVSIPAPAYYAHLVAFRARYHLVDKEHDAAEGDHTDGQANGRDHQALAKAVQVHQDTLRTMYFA
Outline: as §1

Binder | binding signal
B1 | 0.66 fold enrichment over input
B2 | 0.406 fold enrichment over input
B3 | 0.522 fold enrichment over input
B4 | 0.303 fold enrichment over input
B5 | 0.263 fold enrichment over input
B6 | 0.396 fold enrichment over input
B7 | 0.25 fold enrichment over input
B8 | 86.8 fold enrichment over input
B9 | 0.396 fold enrichment over input
B10 | 0.727 fold enrichment over input
B11 | 0.434 fold enrichment over input
B12 | 0.356 fold enrichment over input
B13 | 0.413 fold enrichment over input
B14 | 1.45 fold enrichment over input
B15 | 0.306 fold enrichment over input
B16 | 0.325 fold enrichment over input
B17 | 0.316 fold enrichment over input
B18 | 0.446 fold enrichment over input
B19 | 0.505 fold enrichment over input

target: AGO2 T357M (Homo sapiens, UniProt Q9UKV8 1-859, T357M;S387D;S824A;S828D;S831D;S834A); assay: as above; conditions: protein: recombinant; tags: His6 (N-terminal, pFastBac HTA)
Sequence (Q9UKV8 whole entry T357M/S387D/S824A/S828D/S831D/S834A): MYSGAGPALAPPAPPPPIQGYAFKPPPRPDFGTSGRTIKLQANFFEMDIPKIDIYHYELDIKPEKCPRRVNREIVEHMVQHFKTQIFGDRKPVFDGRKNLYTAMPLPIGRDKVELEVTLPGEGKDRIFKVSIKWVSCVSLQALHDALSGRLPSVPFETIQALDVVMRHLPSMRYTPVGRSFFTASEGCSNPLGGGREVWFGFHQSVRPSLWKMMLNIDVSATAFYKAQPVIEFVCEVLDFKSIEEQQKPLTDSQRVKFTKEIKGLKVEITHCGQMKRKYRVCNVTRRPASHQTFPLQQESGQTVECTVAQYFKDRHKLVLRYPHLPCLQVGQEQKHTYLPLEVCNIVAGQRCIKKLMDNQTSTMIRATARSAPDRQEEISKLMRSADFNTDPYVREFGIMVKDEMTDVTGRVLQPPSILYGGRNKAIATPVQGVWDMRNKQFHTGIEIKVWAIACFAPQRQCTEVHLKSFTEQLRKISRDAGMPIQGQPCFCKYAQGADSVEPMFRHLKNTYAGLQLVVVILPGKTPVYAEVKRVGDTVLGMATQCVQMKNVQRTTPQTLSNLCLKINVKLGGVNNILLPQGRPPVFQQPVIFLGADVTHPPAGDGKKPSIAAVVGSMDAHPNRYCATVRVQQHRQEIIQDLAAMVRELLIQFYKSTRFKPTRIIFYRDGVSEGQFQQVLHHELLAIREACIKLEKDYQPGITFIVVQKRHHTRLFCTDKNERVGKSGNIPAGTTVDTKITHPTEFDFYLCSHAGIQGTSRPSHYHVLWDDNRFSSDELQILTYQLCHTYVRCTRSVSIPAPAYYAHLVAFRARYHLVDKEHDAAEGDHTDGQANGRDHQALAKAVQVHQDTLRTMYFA
Outline: as §1

Binder | binding signal
B1 | 0.675 fold enrichment over input
B2 | 0.575 fold enrichment over input
B3 | 0.649 fold enrichment over input
B4 | 0.599 fold enrichment over input
B5 | 0.699 fold enrichment over input
B6 | 0.62 fold enrichment over input
B7 | 0.636 fold enrichment over input
B8 | 35.6 fold enrichment over input
B9 | 0.657 fold enrichment over input
B10 | 0.709 fold enrichment over input
B11 | 0.679 fold enrichment over input
B12 | 0.65 fold enrichment over input
B13 | 0.689 fold enrichment over input
B14 | 0.527 fold enrichment over input
B15 | 0.561 fold enrichment over input
B16 | 0.628 fold enrichment over input
B17 | 0.623 fold enrichment over input
B18 | 0.623 fold enrichment over input
B19 | 0.643 fold enrichment over input

target: AGO2 F182del (Homo sapiens, UniProt Q9UKV8 1-859, S387D;S824A;S828D;S831D;S834A;del182-182); assay: as above; conditions: protein: recombinant; tags: His6 (N-terminal, pFastBac HTA)
Sequence (Q9UKV8 other isoform, or with tags, fused parts or gaps S387D;S824A;S828D;S831D;S834A;del182-182): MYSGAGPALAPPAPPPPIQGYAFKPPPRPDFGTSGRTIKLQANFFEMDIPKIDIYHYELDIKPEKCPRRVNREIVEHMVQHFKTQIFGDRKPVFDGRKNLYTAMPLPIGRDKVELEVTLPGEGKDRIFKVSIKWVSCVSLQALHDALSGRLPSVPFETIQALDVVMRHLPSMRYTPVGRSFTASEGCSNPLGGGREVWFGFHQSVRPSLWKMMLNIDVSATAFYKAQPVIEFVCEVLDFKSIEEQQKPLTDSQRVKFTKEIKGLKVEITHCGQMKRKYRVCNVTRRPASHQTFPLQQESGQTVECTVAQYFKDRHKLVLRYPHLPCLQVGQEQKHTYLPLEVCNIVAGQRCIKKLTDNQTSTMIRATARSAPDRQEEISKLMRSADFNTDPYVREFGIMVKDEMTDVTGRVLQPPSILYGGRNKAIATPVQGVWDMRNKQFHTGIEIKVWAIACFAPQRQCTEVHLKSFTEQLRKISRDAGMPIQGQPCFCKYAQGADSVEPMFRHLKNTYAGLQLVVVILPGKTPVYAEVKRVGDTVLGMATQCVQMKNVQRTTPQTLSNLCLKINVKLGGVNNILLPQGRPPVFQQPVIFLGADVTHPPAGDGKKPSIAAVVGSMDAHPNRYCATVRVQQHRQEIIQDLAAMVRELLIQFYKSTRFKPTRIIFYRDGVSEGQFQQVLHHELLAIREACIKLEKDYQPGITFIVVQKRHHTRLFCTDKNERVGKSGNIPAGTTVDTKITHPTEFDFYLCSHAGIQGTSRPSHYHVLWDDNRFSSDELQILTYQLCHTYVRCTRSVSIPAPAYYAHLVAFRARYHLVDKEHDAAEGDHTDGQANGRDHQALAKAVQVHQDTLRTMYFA
Outline: as §1

Binder | binding signal
B1 | 2.79 fold enrichment over input
B2 | 1.82 fold enrichment over input
B3 | 0.604 fold enrichment over input
B4 | 0.697 fold enrichment over input
B5 | 0.666 fold enrichment over input
B6 | 1.33 fold enrichment over input
B7 | 0.799 fold enrichment over input
B8 | 69.5 fold enrichment over input
B9 | 1.42 fold enrichment over input
B10 | 4.77 fold enrichment over input
B11 | 1.83 fold enrichment over input
B12 | 1.01 fold enrichment over input
B13 | 1.38 fold enrichment over input
B14 | 1.55 fold enrichment over input
B15 | 0.786 fold enrichment over input
B16 | 1.11 fold enrichment over input
B17 | 0.822 fold enrichment over input
B18 | 0.898 fold enrichment over input
B19 | 2.01 fold enrichment over input
